In PubChem BioAssay AID1159580 (chemical genetic matrix, 2015):
The campaign covered roughly 5,500 compounds. About 2,000 (36%) were called active. About 18% were inconclusive and are not listed. No stated cut-off is given here; in the data, active means normalized growth mostly below about 0.91 (no sharp cut-off); inconclusive means no clear call, values can overlap the other calls; inactive means mostly above about 0.92. This is one part of the list.

Assay: chemical genetic growth profiling, strain panel (AID 1159580);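 further: tested at 20 µM; growth read once vehicle control cultures reached saturation at 30 °C; 1 = growth at the plate median or of vehicle wells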
Settings: growth OD

Measured: normalized growth

O=C(O)c1cccnc1
active: S. cerevisiae deletion strains, locus YLR268W, strain sec22, stronger effect = lower value 1.13 [resistant]
inactive: S. cerevisiae deletion strains, locus YJR075W, strain HOC1, stronger effect = lower value 1.06 | S. cerevisiae deletion strains, locus YKL009W, strain mrt4, stronger effect = lower value 0.982 | S. cerevisiae deletion strains, locus YKL068W, stronger effect = lower value 0.991 | S. cerevisiae deletion strains, locus YKL085W, strain MDH1 (second series), stronger effect = lower value 1.01 | S. cerevisiae deletion strains, locus YKL085W, strain MDH1, stronger effect = lower value 1.01 | S. cerevisiae deletion strains, locus YKL160W, strain elf1, stronger effect = lower value 1.01 | S. cerevisiae deletion strains, locus YKL190W, strain CNB1, stronger effect = lower value 0.997 | S. cerevisiae deletion strains, locus YKR001C, strain vps1, stronger effect = lower value 0.986 | S. cerevisiae deletion strains, locus YKR026C, strain gcn3, stronger effect = lower value 0.988 | S. cerevisiae deletion strains, locus YKR091W, strain srl3, stronger effect = lower value 0.996 | S. cerevisiae deletion strains, locus YLL001W, strain dnm1, stronger effect = lower value 0.999 | S. cerevisiae deletion strains, locus YLL026W, stronger effect = lower value 1 | S. cerevisiae deletion strains, locus YLL041C, strain sdh2, stronger effect = lower value 0.992 | S. cerevisiae deletion strains, locus YLR027C, strain aat2, stronger effect = lower value 1 | S. cerevisiae deletion strains, locus YLR039C, strain RIC1, stronger effect = lower value 0.982 | S. cerevisiae deletion strains, locus YLR058C, strain SHM2, stronger effect = lower value 0.981 | S. cerevisiae deletion strains, locus YLR102C, strain apc9, stronger effect = lower value 0.997 | S. cerevisiae deletion strains, locus YLR113W, strain HOG1, stronger effect = lower value 0.995 | S. cerevisiae deletion strains, locus YLR221C, strain rsa3, stronger effect = lower value 1.02 | S. cerevisiae deletion strains, locus YLR258W, strain gsy2, stronger effect = lower value 1.01 | S. cerevisiae deletion strains, locus YLR262C, strain YPT6 (second series), stronger effect = lower value 1.01 | S. cerevisiae deletion strains, locus YLR262C, strain YPT6, stronger effect = lower value 0.941 | S. cerevisiae deletion strains, locus YLR320W, strain mms22, stronger effect = lower value 1.02 | S. cerevisiae deletion strains, locus YLR330W, strain CHS5, stronger effect = lower value 0.999 | S. cerevisiae deletion strains, locus YLR342W, strain FKS1 (second series), stronger effect = lower value 0.999 | S. cerevisiae deletion strains, locus YLR342W, strain FKS1, stronger effect = lower value 0.992 | S. cerevisiae deletion strains, locus YLR357W, strain rsc2, stronger effect = lower value 0.991 | S. cerevisiae deletion strains, locus YLR370C, strain arc18, stronger effect = lower value 1 | S. cerevisiae deletion strains, locus YLR371W, strain rom2, stronger effect = lower value 0.985 | S. cerevisiae deletion strains, locus YLR384C, strain iki3, stronger effect = lower value 1.01 | S. cerevisiae deletion strains, locus YLR418C, strain cdc73, stronger effect = lower value 1.04 | S. cerevisiae deletion strains, locus YML016C, strain PPZ1, stronger effect = lower value 1.01 | S. cerevisiae deletion strains, locus YML032C, strain rad52, stronger effect = lower value 1.05 | S. cerevisiae deletion strains, locus YML120C, strain ndi1, stronger effect = lower value 0.993 | S. cerevisiae deletion strains, locus YML124C, strain tub3, stronger effect = lower value 0.995 | S. cerevisiae deletion strains, locus YMR058W, strain fet3, stronger effect = lower value 0.996 | S. cerevisiae deletion strains, locus YMR078C, strain ctf18, stronger effect = lower value 0.991 | S. cerevisiae deletion strains, locus YMR125W, strain sto1, stronger effect = lower value 0.979 | S. cerevisiae deletion strains, locus YMR129W, stronger effect = lower value 0.97 | S. cerevisiae deletion strains, locus YMR205C, strain PFK2, stronger effect = lower value 1.04 | S. cerevisiae deletion strains, locus YMR223W, strain ubp8, stronger effect = lower value 1 | S. cerevisiae deletion strains, locus YMR231W, strain pep5, stronger effect = lower value 1 | S. cerevisiae deletion strains, locus YMR263W, strain SAP30, stronger effect = lower value 1.01 | S. cerevisiae deletion strains, locus YMR307W, strain GAS1, stronger effect = lower value 0.938 | S. cerevisiae deletion strains, locus YNL067W, strain RPL9B, stronger effect = lower value 1.03 | S. cerevisiae deletion strains, locus YNL071W, strain lat1, stronger effect = lower value 0.975 | S. cerevisiae deletion strains, locus YNL128W, strain TEP1, stronger effect = lower value 0.971 | S. cerevisiae deletion strains, locus YNL153C, strain GIM3, stronger effect = lower value 1.03 | S. cerevisiae deletion strains, locus YNL183C, strain NPR1, stronger effect = lower value 0.961 | S. cerevisiae deletion strains, locus YNL209W, strain ssb2, stronger effect = lower value 0.99 | S. cerevisiae deletion strains, locus YNL233W, strain BNI4, stronger effect = lower value 1.05 | S. cerevisiae deletion strains, locus YNL248C, strain rpa49, stronger effect = lower value 1.01 | S. cerevisiae deletion strains, locus YNL250W, strain rad50, stronger effect = lower value 0.991 | S. cerevisiae deletion strains, locus YNL271C, strain bni1, stronger effect = lower value 0.992 | S. cerevisiae deletion strains, locus YNL298W, strain CLA4, stronger effect = lower value 0.977 | S. cerevisiae deletion strains, locus YNL307C, strain MCK1, stronger effect = lower value 1.02 | S. cerevisiae deletion strains, locus YNL322C, strain KRE1 (second series), stronger effect = lower value 0.997 | S. cerevisiae deletion strains, locus YNL322C, strain KRE1, stronger effect = lower value 0.996 | S. cerevisiae deletion strains, locus YNR049C, strain mso1, stronger effect = lower value 0.994 | S. cerevisiae deletion strains, locus YNR052C, strain pop2, stronger effect = lower value 1 | S. cerevisiae deletion strains, locus YOL006C, strain TOP1, stronger effect = lower value 1.03 | S. cerevisiae deletion strains, locus YOL012C, strain htz1 1.06 | S. cerevisiae deletion strains, locus YOL147C, strain pex11, stronger effect = lower value 1 | S. cerevisiae deletion strains, locus YOR001W, strain rrp6, stronger effect = lower value 0.977 | S. cerevisiae deletion strains, locus YOR061W, strain CKA2, stronger effect = lower value 0.97 | S. cerevisiae deletion strains, locus YOR069W, strain VPS5, stronger effect = lower value 0.996 | S. cerevisiae deletion strains, locus YOR070C, strain gyp1, stronger effect = lower value 1 | S. cerevisiae deletion strains, locus YOR080W, strain dia2, stronger effect = lower value 0.993 | S. cerevisiae deletion strains, locus YOR083W, strain WHI5, stronger effect = lower value 1.03 | S. cerevisiae deletion strains, locus YOR106W, strain vam3, stronger effect = lower value 1.05 | S. cerevisiae deletion strains, locus YOR136W, strain idh2, stronger effect = lower value 1 | S. cerevisiae deletion strains, locus YOR144C, strain elg1, stronger effect = lower value 0.995 | S. cerevisiae deletion strains, locus YOR184W, strain ser1, stronger effect = lower value 1.03 | S. cerevisiae deletion strains, locus YOR231W, strain MKK1, stronger effect = lower value 1.01 | S. cerevisiae deletion strains, locus YOR265W, strain rbl2, stronger effect = lower value 1 | S. cerevisiae deletion strains, locus YOR270C, strain vph1, stronger effect = lower value 0.978 | S. cerevisiae deletion strains, locus YOR290C, strain snf2, stronger effect = lower value 0.996 | S. cerevisiae deletion strains, locus YOR316C, strain cot1, stronger effect = lower value 0.998 | S. cerevisiae deletion strains, locus YPL051W, strain arl3, stronger effect = lower value 1.05 | S. cerevisiae deletion strains, locus YPL055C, strain LGE1, stronger effect = lower value 1.01 | S. cerevisiae deletion strains, locus YPL078C, strain atp4, stronger effect = lower value 0.999 | S. cerevisiae deletion strains, locus YPL106C, strain sse1, stronger effect = lower value 1.03 | S. cerevisiae deletion strains, locus YPL240C, strain hsp82, stronger effect = lower value 1.01 | S. cerevisiae deletion strains, locus YPL241C, strain CIN2, stronger effect = lower value 0.992 | S. cerevisiae deletion strains, locus YPL256C, strain CLN2, stronger effect = lower value 1.01 | S. cerevisiae deletion strains, locus YPR119W, strain clb2, stronger effect = lower value 0.998 | S. cerevisiae deletion strains, locus YPR141C, strain kar3, stronger effect = lower value 0.991 | S. cerevisiae deletion strains, locus YPR163C, strain tif3, stronger effect = lower value 0.995 | S. cerevisiae deletion strains, locus YPR167C, strain met16, stronger effect = lower value 1 | S. cerevisiae deletion strains, strain wtn01, stronger effect = lower value 1.04 | S. cerevisiae strains, strain wild type, stronger effect = lower value 0.995
